Measurements: PubChem BioAssay (NCATS)
Results filed as inconclusive are left out. Calls of active or inactive are those of the source. The call rests on the fitted dose curve; in most records, active means well fitted curve in the direction sought with a large enough effect; inconclusive means small, poorly fitted or top-dose-only effect, or another doubt; inactive means no such curve, though single readings can be large; an effect the other way counts as inactive or inconclusive.

How the values were obtained:
[1] = molecular target: Aldehyde dehydrogenase, mitochondrial (Homo sapiens) (UniProt P05091); experiment: qHTS for Inhibitors of the Aldehyde Dehydrogenase Family (ALDH2) Primary screen (AID 2061308); further: nearly all actives have a fitted effect of over 55% in size; further: potency means the concentration at half of the fitted maximal effect
[2] = molecular target: Retinaldehyde dehydrogenase 3 (Homo sapiens) (UniProt P47895); experiment: qHTS for Inhibitors of the Aldehyde Dehydrogenase Family (ALDH1A3) Validation screen (AID 2061312); further: on the % scale 0 is the no-effect control and ±100 the full control effect; nearly all actives have a fitted effect of over 45% in size
[3] = molecular target: Retinaldehyde dehydrogenase 3 (Homo sapiens) (UniProt P47895); experiment: qHTS for Inhibitors of the Aldehyde Dehydrogenase Family (ALDH1A3) Primary screen (AID 2061315);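 further: plate controls were DMSO vehicle for no effect and reference inhibitor for full effect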
[4] = molecular target: Retinaldehyde dehydrogenase 3 (Homo sapiens) (UniProt P47895); experiment: qHTS for Inhibitors of the Aldehyde Dehydrogenase Family (ALDH1A3) Confirmatory screens (AID 2061311); further: potency means the concentration at half of the fitted maximal effect; nearly all actives have a fitted effect of over 60% in size
[5] = molecular target: Aldehyde dehydrogenase 1A1 (Homo sapiens) (UniProt P00352); experiment: qHTS for Inhibitors of the Aldehyde Dehydrogenase Family (ALDH1A1) Confirmatory screens (AID 2061316); further: potency means the concentration at half of the fitted maximal effect; nearly all actives have a fitted effect of over 65% in size
[6] = BET inhibitor-based combinations targeting novel dependencies in MECOM-rearranged (r) AML: SET-2 cell line (AID 2202231); conditions: SET-2 AML cells viability, CellTiter-Glo luminescence, 48 h; viability: stronger effect = lower value, series mostly up to about 46 µM;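 further: plate controls were DMSO treated cells for no effect and wells without cells for full effect; nearly all actives have a fitted effect of over 35% in size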
Method in brief: (§1)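 Each compound was tested at eleven concentrations on cells seeded at 500/well. After two days' incubation, ATP-based luminescence reported viability; responses relative to DMSO and blank wells yielded AUC and cell-line-centred Z-AUC.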

[7] = BET inhibitor-based combinations targeting novel dependencies in MECOM-rearranged (r) AML: OCI-AML3 cell line (AID 2202232); conditions: Potency: OCI-AML3 viability;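 further: series mostly up to about 46 µM; plate controls were DMSO vehicle wells for no effect and wells without cells for full effect; nearly all actives have a fitted effect of over 35% in size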
Method in brief: as §1

[8] = BET inhibitor-based combinations targeting novel dependencies in MECOM-rearranged (r) AML: MV-4-11 cell line (AID 2202233);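 further: plate controls were DMSO for no effect and blank wells for full effect; nearly all actives have a fitted effect of over 45% in size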
Method in brief: (§2)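 First, 500 cells per well were seeded; next, drugs were pinned as 11-point doses; then plates sat 48 hr in the incubator; finally CellTiter-Glo was added and luminescence read, with AUC and Z-AUC computed.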

[9] = BET inhibitor-based combinations targeting novel dependencies in MECOM-rearranged (r) AML: HNT-34 cell line (AID 2202234);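 further: plate controls were vehicle wells for no effect and cell-free wells for full effect; nearly all actives have a fitted effect of over 35% in size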
Method in brief: as §2

[10] = BET inhibitor-based combinations targeting novel dependencies in MECOM-rearranged (r) AML: UCSD-AML1 cell line (AID 2202235);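 further: series mostly up to about 46 µM; plate controls were DMSO vehicle wells for no effect and blank wells for full effect; nearly all actives have a fitted effect of over 40% in size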
Method in brief: as §2

[11] = BET inhibitor-based combinations targeting novel dependencies in MECOM-rearranged (r) AML: AML-191 cell line (AID 2202236;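 further: plate controls were vehicle wells for no effect and wells without cells for full effect; nearly all actives have a fitted effect of over 35% in size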)
Method in brief: as §1

Cc1ccccc1-c1cc(N2CCN(C)CC2)ncc1N(C)C(=O)C(C)(C)c1cc(C(F)(F)F)cc(C(F)(F)F)c1
inactive: Potency [1] | Potency [2] | Potency [3]

C[C@]12CC[C@@H]3c4ccc(O)c(O)c4CC[C@H]3[C@@H]1CCC2=O
active: Potency [1] 15.8 µM | Potency [4] 15.9 µM | Potency [5] 1.59 µM

COc1cc2nc(N3CCC(N4CCCCC4)CC3)nc(NC3CCCCCC3)c2cc1OC
inactive: Potency [1] | Potency [2] | Potency [3]

CCOC(=O)c1[nH]c2c(c1C)C(=O)CC(c1ccco1)C2 (stereo unspecified)
active: Potency [4] 12.7 µM | Potency [5] 2.52 µM
inactive: Potency [1] | Potency [3]

Cc1cc(C)cc(-c2cnc3cc(Cl)c(-c4cccc(O)c4)cc3c2OCCCN)c1
inactive: Potency [1] | Potency [2] | Potency [3]

COCCOc1cnc2ccn([C@H](C)c3nnc4c(F)cc(-c5cnn(C)c5)cn34)c(=O)c2c1
inactive: Potency [1] | Potency [3] | viability [6] 70.9% | Potency [7] | Potency [8] | Potency [9] | Potency [10] | Potency [11]
active: Potency [4] 12.7 µM | Potency [5] 25.2 µM

O=C(NCc1nc2ccccc2c(=O)n1-c1ccc(F)cc1)Nc1ccc(Cl)c(C(F)(F)F)c1
inactive: Potency [1] | Potency [2] | Potency [3]

C[C@@H](NC(=O)C(=O)c1c[nH]c2ccc([N+](=O)[O-])cc12)c1ccccc1
inactive: Potency [1] | Potency [2] | Potency [3]

C[C@@H]1C[C@H]2[C@@H]3C[C@H](F)C4=CC(=O)C=C[C@]4(C)[C@@]3(F)[C@@H](O)C[C@]2(C)[C@@]1(O)C(=O)CO
inactive: Potency [1] | Potency [2] | Potency [3]

CC(C)c1nc(CN(C)C(=O)N[C@H](C(=O)N[C@@H](Cc2ccccc2)C[C@H](O)[C@H](Cc2ccccc2)NC(=O)OCc2cncs2)C(C)C)cs1
inactive: Potency [1] | Potency [2] | Potency [3]

COc1c(Nc2ncc(Cl)c(N[C@H]3[C@@H](C(N)=O)[C@@H]4C=C[C@H]3C4)n2)ccc2c1CC[C@@H](N1CCOCC1)CC2
inactive: Potency [1] | Potency [2] | Potency [3]

CCc1cnn2c(NCc3ccc[n+]([O-])c3)cc(N3CCCCC3CCO)nc12 (stereo unspecified)
inactive: Potency [1] | Potency [2] | Potency [3]

CC(=O)N1c2ccc(-c3ccc(C(=O)O)cc3)cc2C(Nc2ccc(Cl)cc2)CC1C (stereo unspecified)
inactive: Potency [1] | Potency [2] | Potency [3]

C[C@@H](O[C@H]1OCCN(Cc2n[nH]nc2CN(C)C)[C@H]1c1ccc(F)cc1)c1cc(C(F)(F)F)cc(C(F)(F)F)c1
inactive: Potency [1] | Potency [2] | Potency [3]

COc1ccc(NS(=O)(=O)c2sc3ccc(Cl)cc3c2C)cc1N1CCNCC1
inactive: Potency [1] | Potency [2] | Potency [3]

OC(CNCCc1c[nH]c2ccccc12)Cn1c2ccccc2c2ccccc21 (stereo unspecified)
inactive: Potency [1] | Potency [2] | Potency [3]

COc1ccc2nc(-c3cc(OC)c(OC)c(OC)c3)cc(C(=O)NCC(=O)Nc3ccc(C(C)=O)cc3)c2c1
inactive: Potency [1] | Potency [2] | Potency [3]

COc1cc2c(cc1-c1c(C)noc1C)ncc1[nH]c(=O)n(C(C)c3ccccn3)c12 (stereo unspecified)
inactive: Potency [1] | Potency [2] | Potency [3]

CCOc1cc(C(C)(C)C)ccc1C1=NC(C)(c2ccc(Cl)cc2)C(C)(c2ccc(Cl)cc2)N1C(=O)N1CCN(CCCS(C)(=O)=O)CC1 (stereo unspecified)
inactive: Potency [1] | Potency [2] | Potency [3]

CC(C)n1cnc2c(Nc3cccc(Cl)c3)nc(NCCO)nc21
inactive: Potency [1] | Potency [2] | Potency [3]

Cc1ccc2nc(NC(=O)CSc3nc4c(c(=O)n3-c3ccc(F)cc3)SCC4)sc2c1
inactive: Potency [1] | Potency [2] | Potency [3]

CCS(=O)c1nc(-c2cccc(OCc3ccccc3)c2)cc(C(F)(F)F)n1 (stereo unspecified)
inactive: Potency [1] | Potency [2] | Potency [3]

CC[C@H]1OC(=O)[C@H](C)[C@@H](O[C@H]2C[C@@](C)(OC)[C@@H](O)[C@H](C)O2)[C@H](C)[C@@H](O[C@@H]2O[C@H](C)C[C@H](N(C)C)[C@H]2O)[C@](C)(O)C[C@@H](C)C(=O)[C@H](C)[C@H]2OC(=O)O[C@@]21C
inactive: Potency [1] | Potency [2] | Potency [3]

NC(=O)N1CCC(CC(=O)N2CCC(C3c4ncc(Br)cc4CCc4cc(Cl)cc(Br)c43)CC2)CC1 (stereo unspecified)
inactive: Potency [1] | Potency [2] | Potency [3]

CC(Oc1cc(-n2cnc3ccc(CN4CCN(C)CC4)cc32)sc1C(N)=O)c1ccccc1C(F)(F)F (stereo unspecified)
inactive: Potency [1] | Potency [2] | Potency [3]

O=C(c1ccc(Cl)c([N+](=O)[O-])c1)N1CCN(c2ccccc2F)CC1
inactive: Potency [1] | Potency [2] | Potency [3]

COc1ccc(C2=NC(c3ccc(Cl)cc3)C(c3ccc(Cl)cc3)N2C(=O)N2CCNC(=O)C2)c(OC(C)C)c1 (stereo unspecified)
inactive: Potency [1] | Potency [2] | Potency [3]

NC(=O)c1nc(Nc2ccccc2)sc1NC(=O)C1CCCCC1
inactive: Potency [1] | Potency [2] | Potency [3]

CC(NC(=O)Cc1cc(F)cc(F)c1)C(=O)NC1C(=O)N(C)c2ccccc2-c2ccccc21 (stereo unspecified)
inactive: Potency [1] | Potency [2] | Potency [3]

O=C1Cc2c([nH]c3ccc(Br)cc23)-c2ncccc2N1
inactive: Potency [1] | Potency [2] | Potency [3]

CC[C@H](C)[C@H]1O[C@]2(CC[C@@H]1C)C[C@@H]1C[C@@H](C/C=C(\C)[C@@H](O[C@H]3C[C@H](OC)[C@@H](O[C@H]4C[C@H](OC)[C@@H](O)[C@H](C)O4)[C@H](C)O3)[C@@H](C)/C=C/C=C3\CO[C@@H]4[C@H](O)C(C)=C[C@@H](C(=O)O1)[C@]34O)O2
inactive: Potency [1] | Potency [2] | Potency [3]
